Structures are written as SMILES. Compounds without any hit were thinned out: in the full panel of roughly 83,000, 20% have a hit.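 Negative percent growth values reflect cell death: -40 means 40% of the cells present at the start died, and -100 means all died.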 Values without a mark were called inactive. Calls of active or inactive are those of the source. Rule for the calls: active = growth percent below 10; inactive = the rest.

Common to all, as to assay: NCI-60 one-dose screen, 48 h (100 = growth as untreated, 0 = no growth, -100 = all killed)
What all share (settings): 10 µM unless noted

The subject of assay [1] is NCI-H23 lung.
Assay [2] relates to NCI-H226 lung.
For assay [3], the system named is NCI-H322M lung.
Assay [4] has as its system HOP-62 NSCLC.
In assay [5] the test system is NCI-H460 lung.
Assay [6] concerns HOP-92 NSCLC.
For assay [7], the system named is NCI-H522 lung.
The subject of assay [8] is A549/ATCC NSCLC.
For assay [9], the system named is 786-0 renal.
For assay [10], the system named is COLO 205 colon.
Assay [11] has as its system DU-145 prostate.
The test system of assay [12] is K-562 leukemia.
The subject of assay [13] is MALME-3M melanoma.
Assay [14] deals with MDA-MB-231 breast.
In assay [15] the test system is SF-268 CNS.
For assay [16], the system named is SF-295 CNS.
Assay [17] has as its system SF-539 CNS.
The test system of assay [18] is M14 melanoma.

As to `CSc1nc(-c2cc3ccccc3o2)cc(-c2ccc(Cl)cc2)c1C#N`, the growth is 44.8% in assay [1]; 39.1% in assay [2]; 82.2% in assay [3]; 69.8% in assay [4]; 24% in assay [5]; 10.3% in [6]. Further, the growth in [7] is 25.6%; in assay [8], 32%; in [9], 90.3%; in assay [10] it was 42.7%; in [11] it was 68.5%; in assay [12], 63.4%. The growth in assay [13] was 89.3%; in assay [14], 27.8%; in assay [15], 51.7%; in [16], 9.92% (active); in assay [17], -7.47% (active); in assay [18], 67.6%.

Consider `Cc1oc2nc[nH]c(=O)c2c1C(=O)/C=C/c1ccc(Cl)cc1`, for which the growth in [1] is 39.7%; in assay [2] it was 94%; in assay [3], 45.2%; in assay [4], 6.15% (active); in assay [5] it was 21%; in [6], -4.23% (active). Also, the growth in assay [7] is 17.5%; in [8], 31.7%; in assay [9], 29.7%; in assay [10] it was 70.8%; in assay [11], 6.76% (active); in [12], -63.2% (active). Moreover, the growth in assay [13] is 71%; in assay [14] it was 22.3%; in [15] it was 50.1%; in [16], 77%; in assay [17], 14.5%; in assay [18] it was 82.3%.

Take `CCCCNc1nnc(-c2cc(-c3cc4ccccc4o3)nn2-c2ccccc2)o1`: the growth was 96.7% in assay [1]; 86.2% in [2]; 87.4% in assay [3]; 110% in [4]; 98.7% in assay [5]; 46.4% in assay [6]. Moreover, the growth in [7] was 80%; in assay [8], 82%; in assay [9], 93%; in assay [10] it was 105%; in assay [11], 102%; in assay [12], 83%. Also, the growth in assay [13] is 93.1%; in [14], 91.4%; in assay [15], 93.9%; in [16], 98.7%; in assay [17] it was 97.4%; in assay [18], 108%.

`COc1cccc2cc(-c3cc4ccccc4[nH]3)/c(=N/C(=S)Nc3ccccc3)oc12`: the growth in assay [1] is 61.8%; in assay [2], 69.9%; in assay [3] it was 84%; in assay [4], 18.5%; in assay [5] it was 69.3%; in assay [6], 5.47% (active). In addition, the growth in assay [7] was 88.1%; in assay [8] it was 91.4%; in assay [9] it was 59.4%; in [10], 98.1%; in assay [11] it was 74.4%; in assay [12] it was 84.4%. In addition, the growth in [13] was 78.9%; in assay [14], 61.6%; in assay [15], 70.6%; in assay [16] it was 87.1%; in assay [17], 33%; in assay [18] it was 70.6%.

Consider `COc1cc(C2C3=C(COC3=O)Nc3c2ccc2c3CCCC2)cc2c1OCO2` (configuration not stated), for which the growth is 16.4% in [1]; -5.06% (active) in [2]; 47% in assay [3]; 21.9% in [4]; 3.74% (active) in assay [5]; 127% in [6]. For the same compound, the growth in assay [7] was -35.1% (active); in assay [8], 25%; in assay [9], 18.7%; in assay [10], -67.7% (active); in assay [11], -24.7% (active); in assay [12] it was 12.7%. Also, the growth was 92.1% in [13]; 6.67% (active) in assay [14]; 8.63% (active) in [15]; 13.3% in assay [16]; 4.95% (active) in assay [17]; 13.3% in assay [18].

With `O=S(=O)(NCCCNc1nccc(-c2c(-c3ccc(F)c(O)c3)nc3sccn23)n1)c1ccc(Cl)cc1`, the growth in assay [1] is 80%; in [2], 104%; in assay [3], 98.6%; in assay [4] it was 96.6%; in [5], 86.3%; in assay [6], 74.3%. Also, the growth in assay [7] was 57.5%; in assay [8], 76.9%; in [9] it was 110%; in assay [10], 42.6%; in assay [11], 87.4%; in [12], 44.2%. For the same compound, the growth in assay [13] was 2.69% (active); in assay [14], 66.4%; in assay [15] it was 82.8%; in assay [16] it was 106%; in [17], 103%; in [18], 18.1%.

As to `O=c1oc2c([nH]c3ccc4ccccc4c32)c2ccccc12`, the growth in assay [1] was 93.6%; in [2], 104%; in assay [3], 101%; in assay [4], 103%; in [5], 112%; in assay [6], 90.2%. Further, the growth in [7] is 102%; in [8] it was 134%; in [9], 102%; in assay [10], 108%; in assay [11] it was 106%; in [12], 124%. Also, the growth in assay [13] is 115%; in [14] it was 112%; in assay [15] it was 115%; in assay [16] it was 99.6%; in assay [17], 102%; in assay [18], 109%.

For the compound `COc1ccc(NC(=S)/N=c2\oc3c(OC)cccc3cc2-c2cc3ccccc3[nH]2)cc1`, the growth in [1] is 70.1%; in assay [2] it was 58.8%; in assay [3], 80.8%; in assay [4] it was 37.6%; in assay [5] it was 69.8%; in assay [6], -9.96% (active). In addition, the growth is 86.3% in assay [7]; 85.2% in assay [8]; 65% in assay [9]; 101% in assay [10]; 62.6% in [11]; 81.4% in assay [12]. In addition, the growth in assay [13] was 63.5%; in assay [14] it was 42.2%; in assay [15], 73%; in assay [16], 84.6%; in assay [17], 26.4%; in assay [18], 93.5%.

Consider `C#CCN1C(=O)/C(=c2\sc3n(c2=O)NC2C(N=3)N(CC)C(=O)N2CC)c2ccccc21` (configuration not stated), for which the growth in assay [1] is 54.1%; in assay [2], 87.4%; in assay [3], 95.8%; in [4] it was 80.9%; in assay [5], 99.2%; in assay [6], 76.4%. Further, the growth in assay [7] was 52.4%; in assay [8], 85.6%; in [9] it was 61.2%; in assay [10] it was 37.1%; in [11] it was 41%; in assay [12], 3.27% (active). The growth in assay [13] is 51.5%; in [14] it was 69.9%; in [15] it was 75.5%; in [16], 86.7%; in assay [17] it was 38.7%; in assay [18], 80.7%.

The values are drawn from PubChem BioAssay (NCI).
